ATXN2 expr inh: Primary qHTS for Inhibitors of ATXN expression; hit rate 0.72% among 360,000; HEK-293 ATXN2-luciferase reporter, luminescence, 24 h; Potency, µM (top dose mostly 57 µM), without a hit: at the highest dose activity change, negative = inhibition, actives largely listed as inhibitors; AID 1745845, 2022; also: % is scaled to controls: 0 for no effect and ±100 for the full control effect; nearly all actives have a fitted effect of over 55% in size
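ATXN2-luciferase reporter cells (luciferase flanked by upstream and downstream ATXN2 gene portions) were treated 24 h at 37 °C with compounds at up to 57 uM. SteadyGlo luminescence gave expression; GF-AFC fluorescence gave viability.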
HT1080-NT tox: qHTS for induction of synthetic lethality in tumor cells producing 2HG: qHTS for the HT-1080-NT fibrosarcoma cell line | HT-1080-NT fibrosarcoma viability, CellTiter-Glo ATP luminescence, 48 h | Potency, µM (titrated, usually from 46.1 µM), without a hit: at the top dose activity, negative = less viability, actives largely listed as cytotoxic | hit rate 1.6% among 360,000 | AID 686970, 2013;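 also: NT is the 2HG producing partner of a matched IDH1 knockdown line; 0% = DMSO-treated cells and -100% = media-only wells without cells; nearly all actives have a fitted effect of over 55% in size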
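Compounds were tested in concentration-response format on HT-1080-NT cells for 48 hours at 37 degrees C. Cell viability came from CellTiter-Glo luminescence; curves were classified by r2, response magnitude and activity.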
HT1080 IDH1KD tx: qHTS for induction of synthetic lethality in tumor cells producing 2HG: qHTS for the HT-1080-IDH1KD cell line; HT-1080 IDH1 knockdown viability, ATP luminescence, 48 h; Potency, µM (highest dose often 46.1 µM), inactives show top-dose activity, negative = toxicity, actives largely listed as cytotoxic; hit rate 2% among 360,000; AID 686971, 2013;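 also: 0% = DMSO wells and -100% = cell-free medium wells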
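After a 2 h attachment period, IDH1KD HT-1080 cells took pin-transferred compound for 48 h at 37 °C; ATP-based luminescence after 10 min room-temperature reagent incubation reported viability.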
KB-V1 MDR tox: qHTS assay for MDR1-selective chemotherapeutics: Primary screen using the drug-selected MDR subline cells KB-V1; KB-V1 MDR cells viability, CellTiter-Glo, 72 h; Potency, µM (doses to about 46.1 µM), usual class: cytotoxic; hit rate 3.4% among 400,000; AID 1347076, 2019; also: % is scaled to controls: 0 for no effect and ±100 for the full control effect; nearly all actives have a fitted effect of over 60% in size
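In this primary screen, KB-V1 cells overexpressing P-gp are incubated with library compounds (lowest to highest concentration) for 72 h at 37 degrees C before a luminescent ATP viability read.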
KB-3-1 tox: qHTS assay for MDR1-selective chemotherapeutics: Primary screen using the parental adenocarcinoma cell KB-3-1; KB-3-1 viability, CellTiter-Glo ATP luminescence, 72 h; Potency, µM (doses to about 46.1 µM), usual class: cytotoxic; hit rate 1.4% among 400,000; also: % is scaled to controls: 0 for no effect and ±100 for the full control effect; nearly all actives have a fitted effect of over 60% in size
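KB-3-1 parental drug-naive adenocarcinoma cells in DMEM/10% FBS, incubated 72 h at 37 C with pin-transferred compounds across a concentration series. Viability by CellTiter-Glo luminescence; concentration-response curves fitted after normalization.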
ATXN viability: Viability Counterscreen for Primary qHTS for Inhibitors of ATXN expression | hit rate 0.49% among 400,000 | S2 cells (HEK-293 line with an ATXN2-luciferase reporter) viability, CellTiter-Fluor protease fluorescence, 24 h | Potency, µM (highest dose often 56.7 µM), usual class: cytotoxic; also: nearly all actives have a fitted effect of over 40% in size
An asterisk follows results filed as active; i = inactive; ? = inconclusive; nt = no result shown. In the library only some 6.2% were active in any assay of this set; here they are far more common. Calls follow the shape of the dose curve; as a rule, active = well fitted curve in the direction sought with a large enough effect; inconclusive = small, poorly fitted or top-dose-only effect, or another doubt; inactive = no such curve, though single readings can be large; an effect the other way counts as inactive or inconclusive. Potency is read from the fitted curve at half-maximal effect.

SMILES | ATXN2 expr inh | HT1080-NT tox | HT1080 IDH1KD tx | KB-V1 MDR tox | KB-3-1 tox | ATXN viability
CCc1c(C)nc2ncnn2c1N1CCCC(C(=O)NCCc2ccccc2)C1 (centres undefined) | 22% | 2% | ? | 13µM* | ? | i
CN(C)N1C(=O)/C(=C/c2ccco2)SC1=Nc1ccccc1 | -19% | 0% | -4% | i | i | i
Cc1c(Cl)c([N+](=O)[O-])nn1Cc1ccc(C(=O)Nc2ccc(Cl)cn2)o1 | -1% | 0% | -14% | 3.7µM* | i | i
Cc1cccc(-c2nc(C)c(CCNC(=O)C(=O)Nc3ccccc3C#N)s2)c1 | -17% | nt | nt | ? | i | i
O=C(Nc1ccc([N+](=O)[O-])cc1)Nc1ccon1 | -12% | 1.2µM* | 0.73µM* | 6.5µM* | 0.58µM* | i
COc1ccc(-c2cccc3c2OC(CNC(=O)c2ccc4c(c2)OCO4)C3)nn1 (centres undefined) | nt | nt | nt | nt | nt | i
CCn1cc(C(=O)NCCc2ccccc2)c(=O)c2cc(S(=O)(=O)N(C)C3CCCCC3)ccc21 | 13% | nt | nt | i | i | i
Cc1cccc(Nc2nc(-c3c(C)nc4ccccn34)cs2)c1 | ? | ? | ? | 7.3µM* | ? | ?
COc1ccc(Nc2c3c(nc4ccccc24)CCC3)c(OC)c1 | -33% | 18µM* | 16µM* | 4.1µM* | 21µM* | i
Cc1ccc(CN2CCOCCS2(=O)=O)cc1 | nt | nt | nt | i | i | nt
COC(=O)c1ccccc1NC(=S)N(Cc1ccc2c(c1)OCO2)Cc1cc2cc(OC)ccc2[nH]c1=O | -11% | 1% | -3% | 18µM* | i | i
COC(=O)c1ccc2nc(-c3ccc4c(c3)OCO4)cn2c1 | ? | 12% | 23% | i | i | i
O=C1CC(=O)N(CCNc2ncc(C(F)(F)F)cc2Cl)C(=O)N1 | -8% | 4% | 0% | i | i | i
O=C(NCCN1CCOCC1)c1cc(-c2ccccc2)on1 | -1% | -2% | ? | i | i | ?
COc1cccc(/C=N/NC(=O)CNC(=O)C2COc3ccccc3O2)c1O (centres undefined) | 8.9µM* | ? | ? | i | ? | i
COc1cccc(CN2C(=O)CCC2(C)C(=O)NC2CCCCC2)c1 (centres undefined) | 2% | 0% | -2% | i | i | i
O=c1c2cc3c(nc2ncn1Cc1ccccc1F)CCCC3 | 141% | nt | nt | i | i | i
COCCNC(=O)c1cc2c(c(-c3cccc(-c4cc5ccccc5o4)c3)n1)[C@H](CCO)N(S(=O)C(C)(C)C)C2 (some centres undefined) | -13% | ? | ? | 18µM* | i | ?
Cc1cc(C)c(C(=O)OCc2csc(CC(=O)Nc3ccccc3C)n2)c(C)c1 | -17% | -5% | -4% | i | i | i
C[C@H]1O[C@H](O[C@H]2[C@H](O)[C@@H](O)[C@@H](O[C@H]3[C@H](O)[C@@H](O)C(O)O[C@H]3CO)O[C@H]2CO)[C@H](O)[C@@H](O)[C@H]1N[C@H]1C=C(CO)[C@@H](O)[C@H](O)[C@@H]1O (some centres undefined) | 13% | nt | nt | nt | nt | nt
c1nc(CCO[C@H]2CCCCO2)cc2cc3c(cc12)OCO3 | 11µM* | 7% | 7% | i | i | i
Cc1cc2nc(-c3ccc[nH]c3=O)[nH]c2cc1C | nt | 18µM* | 18µM* | ? | i | nt
COC(=O)c1ccc(NC(=O)C23CC4CC(C2)CC(n2cncn2)(C4)C3)cc1 | -37% | 16% | 15% | i | i | i
Cc1ccc(NC(=O)c2c(C(F)(F)F)nn(C)c2SCc2ccc(Cl)cc2)cc1C | -19% | ? | ? | 8.2µM* | ? | i
O=C1c2cc(F)ccc2-n2c1nc1ccccc1c2=O | ? | ? | ? | 5.2µM* | 6.5µM* | i
SMILES | ATXN2 expr inh | HT1080-NT tox | HT1080 IDH1KD tx | KB-V1 MDR tox | KB-3-1 tox | ATXN viability
CCOc1nc(SCCOc2ccc(Cl)cc2Cl)nc(N(C)C)n1 | -11% | 26% | 5% | 21µM* | i | i
COc1ccccc1N1CCN(C(=O)CN(c2ccccc2OC)S(=O)(=O)c2ccccc2)CC1 | -4% | -1% | -9% | 23µM* | i | i
Cc1[nH]c2ccccc2c1C(=O)COC(=O)c1ccccc1SCC(=O)N1CCCC1 | nt | nt | nt | i | i | nt
O=[N+]([O-])c1ccc(-c2nnc(-c3ccccc3)c(N3CCOCC3)n2)cc1 | -19% | 3% | 3% | 12µM* | i | i
Cc1ccc2c(c1)c1c(n2CC2COC(C)(C)O2)C(=O)CCC1 (centres undefined) | -1% | 3% | 4% | i | i | i
O=[N+]([O-])c1ccc(CSc2nnc(Cc3ccccc3)n2-c2ccc(F)cc2)cc1 | -22% | -20% | -25% | ? | i | ?
CCOC(=O)CSC1=NC(=O)/C(=C\c2ccc(Cl)cc2)S1 | 25µM* | -25% | ? | ? | ? | ?
O=C(NNc1ccc(F)cc1F)C1CCC1 | -13% | ? | 4.6µM* | i | i | i
CN1CCN(C(=S)SCC(=O)Nc2nc(-c3ccccc3)c(-c3ccccc3)o2)CC1 | -10% | -19% | 0% | 21µM* | ? | ?
COC(=O)N[C@H](C(=O)N[C@@H](Cc1ccccc1)[C@@H](O)CN(Cc1ccc(-c2ccccn2)cc1)NC(=O)[C@@H](NC(=O)OC)C(C)(C)C)C(C)(C)C | -18% | nt | nt | nt | nt | i
CCc1ccc(C(=O)c2cn(CC(=O)Nc3ccc(F)cc3)c3ccc(OC)cc3c2=O)cc1 | 3% | nt | nt | i | i | i
CC(Sc1ncc(S(=O)(=O)c2ccc(C(C)C)cc2)c(N)n1)C(=O)Nc1ccccc1 (centres undefined) | ? | nt | nt | i | ? | i
O=C(Nc1nc2cc3c(cc2s1)OCCO3)c1cccc(N2C(=O)CCC2=O)c1 | -11% | 9% | 3% | ? | i | ?
O=C(O)CSCC(=O)Nc1ccc(Cl)cc1C(F)(F)F | 0% | 1% | 23% | i | i | i

Screens deposited in PubChem by National Center for Advancing Translational Sciences (NCATS).
